# PubChem BioAssay AID488890 (Southern Research Specialized Biocontainment Screening …, 2010)
# About 1,300 (0.41%) of roughly 320,000 compounds were called active. Roughly 3% stayed inconclusive and do not appear here. No rule for the calls is given here. A selection follows. Results with a measured potency or affinity are listed apart.
# Assay: growth inhibition of non-replicating M. tuberculosis (AID 488890);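 also: plate controls were DMSO cells for no effect and high antibiotic wells for full effect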
# Details: Mycobacterium tuberculosis non-replicating, at 25 µM, stronger effect = higher value
row,Structure (SMILES),inhibition
1,COc1ccc2cc(C3CC(c4cccs4)=NN3C(C)=O)c(Cl)nc2c1 (stereo not given),-4.81%
2,CCCc1nc2c(=O)[nH]c3ccccc3c2o1,-9.47%
3,CCCCc1nc2c(=O)[nH]c3ccccc3c2o1,-16.6%
4,CNCc1ccccc1Sc1cccc(O)c1,-3.89%
5,CNCc1ccccc1Sc1ccc(O)c(O)c1,33.3%
6,CC(=O)NCCOc1ccc2oc3ccccc3c2c1,5.68%
7,O=C(O)COc1ccc2oc3ccccc3c2c1,3.49%
8,CC(=O)Nc1ccc(NC(=O)COc2ccc(-c3ccc(C#N)cc3)cc2)cc1,-7.55%
9,COc1ccc(CCNC(=O)COc2ccc(-c3ccc(C#N)cc3)cc2)cc1,72.4%
10,CC(C)N(Cc1ccccc1)C(=O)CC(=O)N(Cc1ccccc1)C(C)C,6.28%
11,CCc1ccc(-c2cc(C)no2)cc1S(=O)(=O)Nc1cc(C)ccn1,-1.42%
12,CCOC(=O)N1CCN(C(=O)CN(C)S(=O)(=O)c2ccc(Cl)cc2)CC1,-17.1%
13,CSCCC(NC(=O)c1ccco1)C(=O)NC1CCCCCC1 (stereo not given),-8.42%
14,Cc1cc(Nc2nc3ccccc3nc2Cl)n(-c2ccccc2)n1,8.46%
15,CC(C)(C)NC(=S)NCc1ccco1,-18.9%
16,CC(C)(O)C(=O)NNC(=S)NCc1ccco1,-2.82%
17,COc1ccc(/C=N/NC(=O)c2cccs2)c2ccccc12,76.3%
18,CCOC(=O)CCCNC(=O)COC(=O)c1cc(C)cc(C)c1,-5.81%
19,CCOC(=O)CCCNC(=O)COC(=O)c1ccc(O)cc1,-2.65%
20,COc1ccc(S(=O)(=O)NCC2CCCN(Cc3ccc(C)o3)C2)cc1 (stereo not given),8.61%
21,COc1ccc(C(=O)N2CCN(CCNC(=O)C(=O)Nc3ccc(F)cc3)CC2)cc1OC,-5.42%
22,CC(C)NCC(=O)C12CC3CC(CC(C3)C1)C2,-12.5%
23,COc1ccc(C(=O)COC(=O)CCc2nc3ccccc3[nH]c2=O)cc1Br,5.73%

row,Structure (SMILES),inhibition
1,COC1CCCN(C(=O)c2ccc3oc(Cc4ccc(Cl)cc4)nc3c2)C1 (stereo not given),23.6%
2,CCN(CC)c1ccc(CNCc2cccs2)cc1,6.27%
3,CC(NC(=O)c1cc(Br)ccc1Br)c1ccccc1 (stereo not given),-17.5%
4,Cc1ccc(C(C)NC(=O)c2ccco2)cc1C (stereo not given),71.1%
5,CC(NC(=O)c1cc(Br)ccc1Cl)c1ccccc1 (stereo not given),0.91%
6,O=C(COc1ccccc1)NNC(=O)c1cc2ccccc2oc1=O,10.5%
7,COc1ccc2oc(=O)c(C(=O)NC(C)c3ccccc3)cc2c1 (stereo not given),16.5%
8,Cc1cc(C)cc(OCC(=O)NNC(=O)c2cc3ccccc3o2)c1,-4.01%
9,CC(=O)OCCNC(=O)c1cc2ccccc2oc1=O,-10.9%
10,COc1cccc2cc(C(=O)NC(C)c3ccccc3)c(=O)oc12 (stereo not given),26.4%
11,Cc1ccccc1CS(=O)(=O)CCC(=O)NCCCN1CCOCC1,-2.86%
12,CCN(CC)CCNC(=O)c1ccc(NC(=O)c2cc(-c3ccco3)nc3ccccc23)cc1,4.2%
13,O=C(CCc1ccccc1)Nc1cc(NC(=O)CCc2ccccc2)cc(C(=O)O)c1,-12.7%
14,COc1ccc(C(=O)Nc2ccccc2NC(=O)c2ccc(OC)cc2)cc1,-3.72%
15,COc1ccc(-c2nc(-c3cccs3)no2)cc1,24.2%
16,COc1ccc(/C=N/c2nc3ccccc3n2CCN2CCCCC2)cc1OC,4.24%
17,Cc1ccc(S(=O)(=O)N2CCOC2CNC(=O)C(=O)NCCN(C)C)cc1 (stereo not given),-4.76%
18,CCN(C(=O)COC(=O)c1ccc(Cl)cc1N)C1CCCCC1,30.8%
19,O=c1c2cc([N+](=O)[O-])cc([N+](=O)[O-])c2[nH]n1-c1ccccc1,5.65%
20,CC(=NNC(=O)COc1cccc(C)c1)c1cccnc1,2.36%
21,COc1ccc(CNC(=O)C/C(C)=N/NC(=O)COc2cccc(C)c2)cc1,-10.6%
22,O=S(=O)(Nc1c(O)ccc2ccccc12)c1ccc(F)cc1,-1.3%
23,O=S(=O)(Nc1ccc2c3c(cccc13)CC2)c1ccc(F)cc1,21.3%

row,Structure (SMILES),inhibition
1,O=C(COc1ccc(Br)cc1)Nc1ccccc1N1CCCC1,26.6%
2,CCn1c(-c2nonc2NC(=O)c2ccccc2)nc2ccccc21,3.27%
3,CCn1c(NC2CCCCC2)nc2ccccc21,8.52%
4,CCn1c(CNC(=O)c2ccccc2)nc2ccccc21,2.98%
5,CCn1c(NC(=O)c2ccc(COc3ccc(C)cc3[N+](=O)[O-])o2)nc2ccccc21,14%
6,CCn1c(NC(=O)Nc2ccccc2OC)nc2ccccc21,43%
7,CCn1c(NC(=S)Nc2ccccc2)nc2ccccc21,57.9%
8,CN(C)CCCn1c(NC(=O)C2CCCCC2)nc2ccccc21,24.1%
9,O=C(Nc1nc2ccccc2n1Cc1ccccc1)c1ccc(COc2ccccc2[N+](=O)[O-])o1,-4.43%
10,COc1ccc(C(C)(C)NC(=O)C2CCC(=O)N(C3CCCC3)C2)cc1OC (stereo not given),1.54%
11,O=C(O)c1cc(-c2ccc(Cl)cc2)n(-c2ccc(Cl)cc2)n1,28.3%
12,O=C(COC(=O)c1ccc(OC(F)F)cc1)Nc1cccc(S(=O)(=O)NC2=NCCC2)c1,-15.4%
13,CN(C)S(=O)(=O)N1CCC(Oc2ccc(C(=O)N3C[C@H]4CC[C@H]3C4)cc2)CC1,-6.7%
14,O=C(CCS(=O)(=O)Cc1ccccc1)NCC1CCCO1 (stereo not given),-2.41%
15,CNC(=O)n1cc(C)c(-c2cccs2)n1,3.54%
16,O=C(NCc1cccnc1)C1CCC(CNS(=O)(=O)c2cccc3nsnc23)CC1 (stereo not given),-1.6%
17,CCOc1cc(S(=O)(=O)NC2CCCCC2)ccc1F,22.4%
18,C=CCn1c(SCC(=O)Nc2ccc(C(=O)O)cc2)nc2scc(-c3ccccc3)c2c1=O,6.43%
19,CCn1c(C)nc2cc(C(=O)N/N=C/c3ccc(OC)cc3)ccc21,-1.99%
20,Cn1c(NC(=O)c2cccnc2)nc2ccccc21,74.7%
21,CCn1c(/C=N/Nc2ccc(C(=O)O)cc2)nc2ccccc21,5.68%
22,O=C(Nc1nc2ccccc2n1CCN1CCOCC1)c1ccccc1,78.5%
23,Cn1c(CCNC(=O)c2ccccc2)nc2ccccc21,-11.6%

row,Structure (SMILES),inhibition
1,CCCn1c(CNC(=O)c2ccccc2)nc2ccccc21,1.31%
2,Cc1ccc(-n2nc3c(=O)n(CCCC(=O)NCc4ccc(Cl)cc4)nc(C)c3c2C)cc1,52.4%
3,Cc1ccc(C(C(=O)NC2CCCC2)N(C(=O)c2csnn2)c2ccccc2)o1 (stereo not given),9.58%
4,O=[N+]([O-])c1cccc(/C=N\N2CCN(Cc3ccccc3Cl)CC2)c1,-2.97%
5,O=C(COc1ccc(Br)cc1)N1CCC(c2ccccc2)C1 (stereo not given),68%
6,COC(=O)C1(C)CN(S(=O)(=O)c2ccc(C)cc2)c2cc(OC)ccc2C1=O (stereo not given),35.5%
7,Cc1cc(Sc2ccc([N+](=O)[O-])cn2)ccc1Br,12.1%
8,O=[N+]([O-])c1ccc(Oc2cccc(C(F)(F)F)c2)nc1,65.4%
9,O=S(=O)(c1cccc(C(F)(F)F)c1)c1ccc(O)cn1,0.61%
10,CC1=NCCN1S(=O)(=O)c1ccc(Br)c(C)c1,1.05%
11,CCOc1ccc(CCNC(=O)COC(=O)Cn2cnc3ccccc3c2=O)cc1OCC,18.2%
12,COc1ccccc1CNC(=O)COC(=O)COc1ccccc1Cc1ccccc1,25.1%
13,O=C(Nc1cccc(-n2cnnn2)c1)c1ccoc1COc1ccc(Cl)cc1,5.71%
14,CSc1ccccc1C(=O)C1CCCN(S(=O)(=O)c2c(C)noc2C)C1 (stereo not given),-0.64%
15,c1ccc(Nc2c(-c3ccco3)nc3ccccn23)cc1,43.1%
16,Cc1ccc(Nc2c(-c3ccco3)nc3ccccn23)cc1,43.3%
17,CCOc1ccc(S(=O)(=O)N(CC(=O)NCc2cccnc2)c2ccc(F)cc2)cc1,1.08%
18,CCN(C[C@H]1N[C@@](CC)(C(=O)OC)[C@H]2C(=O)N(C)C(=O)[C@@H]12)C(=O)Nc1ccc(C)cc1,3.1%
19,O=C(O)C1CC(=O)N(c2ccc3c(c2)OCCO3)C1 (stereo not given),-10.2%
20,O=C1c2ccccc2NC(c2ccc3c(c2)OCCO3)N1c1ccc2c(c1)OCCO2 (stereo not given),29.3%
21,CN1CCN(c2ccc(CNC(=O)c3ccc4c(c3)OCCO4)cc2)CC1,-0.49%
22,Cc1cc(Cl)ccc1NC(=O)COC(=O)c1nc2nccc(C)n2n1,-0.03%
23,COc1cc2c(cc1OC)CN(CCOc1ccc(Br)cc1)CC2,17.6%

row,Structure (SMILES),inhibition
1,O=C(CN1CCOCC1)c1ccc(Br)cc1,61.8%
2,O=C(NCCN1CCOCC1)c1ccc(Cl)cc1,-1.14%
3,CC(CN1CCCC1)OC(=O)c1ccc(Br)cc1 (stereo not given),-10.6%
4,COc1cc2c(cc1OC)CN(C(=O)CCC(=O)c1ccc(F)cc1)CC2,19.6%
5,O=C(CCN1CCOCC1)c1ccccc1,75.5%
6,CC(CN1CCOCC1)OC(=O)c1ccccc1 (stereo not given),-8.24%
7,O=C(NCCCN1CCOCC1)c1ccc(Br)cc1,17.1%
8,O=C(CCc1ccccc1)Nc1ccccc1F,18.9%
9,COc1ccccc1N(C(=O)CNC(=O)c1ccco1)C(C(=O)NC1CCCC1)c1ccncc1 (stereo not given),2.47%
10,CSc1cccc(NC(=O)CCNS(=O)(=O)c2ccc3[nH]c(=O)oc3c2)c1,-8.71%
11,O=C(NCCCN1CCOCC1)c1cc2c([nH]c3ccccc32)c(-c2cccc(Br)c2)n1,77.1%
12,CN=C1S/C(=C/c2cn(CC(=O)OC)c3ccccc23)C(=O)N1C,47.1%
13,O=C(O)C1CC(=O)N(CCOc2ccccc2)C1 (stereo not given),-0.16%
14,CC1CCC(NC(=O)CCNC(=O)c2ccc(Br)cc2)CC1 (stereo not given),67.6%
15,Cn1cnnc1Sc1ccc(C(=O)NCCC23CC4CC(CC(C4)C2)C3)cc1[N+](=O)[O-],33.9%
16,COc1ccc(C(C)C)cc1S(=O)(=O)NCC1CCCO1 (stereo not given),16%
17,CC1CCCN(CCOc2ccc(Br)cc2)C1 (stereo not given),16.9%
18,CC1CCCN(CCC(=O)Nc2ccc(Br)cc2)C1 (stereo not given),10.6%
19,COc1ccc(OC)c2c1CC(C)(C)NC2=O,-28.9%
20,COc1ccc(/C=C2\SC(=S)N(CCCC(=O)Nc3ccc(O)cc3)C2=O)cc1,53.3%
21,COc1ccc(/C=C2/SC(=S)N(CCCC(=O)Nc3ccc(O)cc3)C2=O)cc1,71.1%
22,Cc1ccc(S(=O)(=O)CCC(=O)Oc2ccc3c(C)cc(=O)oc3c2)cc1,6.87%
23,CC(C)CNC(=O)N1c2ccccc2Sc2ccccc21,30.4%
